A selection: hits, their analogues and other compounds. The true share with any hit is near 4.7%.
HSF1 activator = HSF-1 activators, primary screen, NIH3T3-HGL cells, MG132 stress, luminescence, single point; AID 504408, 2011; 300,000 compounds, 1.7% hits; NIH3T3-HGL HSF-1 luciferase reporter, 8 h; 100% = twice DMSO control signal; activation, % at 9 µM;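 active = mean replicate activation of at least 50% with a set share of replicates each reaching 50%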;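 also: 0% = median of the neutral control wells and 100% = twice that signal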
HSP90 inh = HSP90 inhibitors, primary screen, cell lysate, luminescence; inhibition, % at 5.6 µM; AID 1789, 2009; Rabbit reticulocyte lysate, luciferase refolding luminescence, 3 h; Heat shock protein HSP 90 (rabbit reticulocyte lysate; luciferase refolding); 290,000 compounds, 0.91% hits;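 active = inhibition above the screen-wide mean plus 3 SD, computed separately per campaign, cut at about 16% in these data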;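 also: 0% = DMSO wells and 100% = 60 µM geldanamycin wells; inhibitors lower the luminescence because luciferase stays unfolded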
HSF1 inhib = HSF1 inhibitors in luciferase reporter cells, primary screen, cell-based, NIH3T3, luminescence. NIH3T3-HGL HSE-luciferase, MG132-induced, luminescence 8 h; stronger effect = lower value. activity change, negative = inhibition, % at 7.5 µM (by protocol). 300,000 compounds, 0.77% hits;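 active = more than half of replicate wells show activity change below -50%, luminescence cut by over half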;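 also: luciferase reports HSF-1 transcriptional activity via heat shock element; 0% = median of DMSO wells and -100% = zero luminescence signal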
TWEAK-Fn14 inh = inhibitors of TWEAK-Fn14 signaling, primary screen, luciferase reporter cells, uHTS; TWEAK-stimulated Fn14 reporter cells, luciferase luminescence, 8 h; inhibition, % at 10 µM; 360,000 compounds, 2% hits; AID 1159606, 2016; in the data active = inhibition above about 50%
TROY NFkB inh = inhibitors of TROY-driven NF-kB signaling, primary screen, Q293 LMP1-TROYcd cells, NF-kB luciferase, uHTS; Q293 LMP1-TROYcd NF-kB luciferase reporter, 4 h; inhibition, % at 10 µM; 360,000 compounds, 0.98% hits;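 active = compounds whose plate-normalised and pattern-corrected inhibition of the luciferase reporter signal at the single screening dose is 50% or more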
LMP1 NFkB inh = EBV LMP1-driven NF-kappaB luciferase reporter inhibitors, primary screen, cell-based, luminescence, single point; LMP1-induced NF-kappaB luciferase reporter cells; 350,000 compounds, 0.69% hits; inhibition, % at 12.5 µM; AID 504558, 2011; in the data active = inhibition above about 41%;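 also: 0% = neutral control wells and 100% = reference inhibitor control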
Active calls of the source: *; . = not tested or not shown.

SMILES	HSF1 activator	HSP90 inh	HSF1 inhib	TWEAK-Fn14 inh	TROY NFkB inh	LMP1 NFkB inh
O=[N+]([O-])c1ccc(NCCOc2ccccc2Cl)nc1	-57	-3	-45	51*	-34	-4
O=[N+]([O-])c1ccc(-n2nnnc2-c2ccccc2)c([N+](=O)[O-])c1	231*	-1	244	87*	17	-13
CS(=O)(=O)Nc1ccc(-c2ccc3nccn3c2)cc1	.	.	.	-6	11	.
Cc1cc2nc3c(=O)n(CCc4ccccc4)c(=O)[nH]c3nc2cc1N	59*	1	20	13	37	17
CC(=O)Oc1ccccc1Cn1c(C)c(C(=O)NCc2cccc([N+](=O)[O-])c2)sc1=O	.	.	.	10	3	.
CCC(=O)c1ccc(OCc2ccc(C#N)cc2)cc1	17	-4	11	-28	-47	-12
Nc1nc(N)c2cc(CNc3ccc(Cl)c(Cl)c3)ccc2n1	.	.	.	98*	36	3
CC(C)CCCCCCCCCCCCC(=O)NCC(=O)NC1C(O)C(O)C(Nc2ncnc3nc[nH]c23)OC1C(O)CO (stereo not given)	.	.	.	97*	72*	88*
CCC1(c2ccc(Cl)cc2)NC(=S)N(c2ccc(C)cc2)N1 (stereo not given)	61*	-1	28	-2	-51	-44
CSc1ccccc1C(=O)Nc1cc(C)ccc1C	58*	-1	21	5	12	-4
CNc1cncc(-c2cc(OC)c(OC)c(OC)c2)n1	.	.	.	-1	-4	.
O=C(CCNC(=O)N1CC(=O)Nc2ccccc21)NCc1cccc(C(F)(F)F)c1	.	.	.	-2	-4	16
O=c1cc(NCCc2ccccc2)c2ccccc2o1	57*	-3	23	-10	-30	0
CN1CCN(Cc2cc(COCc3ccccc3)c3cccnc3c2O)CC1	-7	0	-20	-13	-14	58*
Oc1ccc(-c2csc(-c3ccccc3)n2)cc1O	155*	0	105	9	-45	-8
Cc1noc(C)c1S(=O)(=O)NC(=O)C1(C)CCN1C(=O)Cc1ccc(-c2ccccc2)cc1 (stereo not given)	.	.	.	10	10	.
CC(C)(C)OC(=O)N(CCc1ccccc1)Cc1cccc(OCc2cccc(NC(=O)C3CCCC3)c2)c1	.	.	.	7	9	-13
CCC(C)NC(=O)c1oc2ccc(S(=O)(=O)N3CCC4(CC3)OCCO4)cc2c1C (stereo not given)	9	3	2	12	3	-5
COc1ccc(CCNc2oc(-c3ccccc3OC)nc2C#N)cc1	95*	-1	55	5	14	2
N#C/C(=C/c1ccc(N2CCCCCC2)o1)c1ccc(F)cc1	114*	2	93	22	-2	-8
CCOC(=O)C1C(C(=O)OCC)C2C(=O)C3C(C(=O)OCC)C(C(=O)OCC)C3C(=O)C12 (stereo not given)	.	.	.	14	9	.
CCc1nc2ccc(C(=O)Nc3cccc(OCC(=O)N(C)C)c3)cn2c1N(C=O)Cc1ccc(OC)cc1	.	.	.	-20	-9	.
O=C1NC[C@@H](CCCCN2CCN(CCc3ccc(O)cc3)C(=O)C2=O)N(CCC2CCCCC2)C1=O	.	.	.	7	-8	.
O=C1C(=Cc2ccncc2)CCCc2ccccc21	.	.	.	12	-6	7
COc1ccc(C(NC(=O)C2CCN(CCOc3ccc(Cl)cc3)CC2)c2cccs2)cc1 (stereo not given)	.	.	.	-14	26	.
SMILES	HSF1 activator	HSP90 inh	HSF1 inhib	TWEAK-Fn14 inh	TROY NFkB inh	LMP1 NFkB inh
CC1C(=NO)C(C)C(c2ccccc2)NC1c1ccccc1 (stereo not given)	5	7	4	3	-22	-4
O=C(N/N=C/c1cc([N+](=O)[O-])ccc1O)c1ccncc1	-61	-3	-54*	-9	6	0
CC(=O)c1cccc(NC(=O)c2ccc([N+](=O)[O-])o2)c1	55*	.	45	12	4	-16
N#Cc1cc2cc(Cl)ccc2[nH]c1=O	.	.	.	2	-12	.
Cc1ccccc1OCC(=O)Nc1ccc([N+](=O)[O-])cc1	-77	0	-70*	-6	-36	-1
CC1(C(=O)O)CCCN(C(=O)c2ccc3c(c2)C(C)(C)CCC3(C)C)C1 (stereo not given)	.	.	.	20	-9	.
Cc1cc(C)c(NC(=O)CN(C)CC(=O)Nc2cccc(S(=O)(=O)N(C)c3ccccc3)c2)c(C)c1	.	.	.	53*	37	10
Cc1ccc(C(c2c(C)nn(-c3ccccc3)c2N)c2c(C)nn(-c3ccccc3)c2N)cc1	93*	-1	68	14	5	1
O=C(Nc1ncccc1O)c1cc2ccccc2o1	11	.	10	40	19	42*
CCCC(=O)N1CCCC1(C)C(=O)NCc1ccc(SC)cc1 (stereo not given)	.	.	.	-6	-4	.
Cc1ccc(S(=O)(=O)n2nc(OC(=O)c3ccccc3C)cc2N)cc1	2	-3	-8	57*	30	5
O=[N+]([O-])c1ccc(Sc2cccc[n+]2[O-])c2nonc12	.	24*	-9	94*	86*	4
O=C(COC(=O)c1cccc(S(=O)(=O)N2CCCCC2)c1)NCc1cccc(Cl)c1	.	.	.	-16	-3	-3
COc1cccc(C(=O)N2CCC2(C)C(=O)NC(C)C)c1 (stereo not given)	.	.	.	-3	8	.
Fc1ccc(Nc2ccnc(Nc3ccc(F)cc3)n2)cc1	72*	-2	32	25	-19	-23
CCc1nc2c(OCc3cc(Cl)cc(Cl)c3)cccn2c1N(C=O)Cc1ccccc1	.	.	.	14	14	.
Cc1ccc(NC(=O)C(C)Sc2nnc3n2CCCCC3)cc1S(=O)(=O)N1CCOCC1 (stereo not given)	.	.	.	1	-2	-3
CC(C)CC1NC(=O)N(Cc2nc3ccccc3s2)C1=O (stereo not given)	9	1	3	72*	0	-7
CC(=O)Nc1ccc(C(=O)Nc2ccc(S(=O)(=O)NCC3CCCO3)cc2)cc1 (stereo not given)	-27	-3	-12	-4	-22	0
CCc1nnc(N/N=C/c2ccc(O)c(OC)c2)n1N	39	0	20	-16	-1	3
O=C(Nc1ccc2c(c1)OCCO2)C1CCN(S(=O)(=O)c2cccs2)CC1	-8	3	-12	35	29	7
